Measured values: PubChem BioAssay (NCI)
This is part of a sample that, as a whole, favours compounds with a hit. Of some 83,000 tested, about 20% had one in any assay.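 Single-dose data. Exposure time 48 hours. Values below 10 considered active.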 The source made the active and inactive calls.

Tests used:
Assay in all cases: NCI-60 one-dose screen, 48 h (100 = growth as untreated, 0 = no growth, -100 = all killed)
Settings in all cases: 10 µM unless noted
SK-MEL-2 melanoma = test system: SK-MEL-2 melanoma
EKVX NSCLC = test system: EKVX NSCLC
SN12C renal = test system: SN12C renal
UO-31 renal = test system: UO-31 renal
TK-10 renal = test system: TK-10 renal
ACHN renal = test system: ACHN renal
CAKI-1 renal = test system: CAKI-1 renal
CCRF-CEM leukemia = test system: CCRF-CEM leukemia
MOLT-4 leukemia = test system: MOLT-4 leukemia
SR leukemia = test system: SR leukemia
RPMI-8226 leukemia = test system: RPMI-8226 leukemia
OVCAR-8 ovarian = test system: OVCAR-8 ovarian
OVCAR-5 ovarian = test system: OVCAR-5 ovarian
OVCAR-4 ovarian = test system: OVCAR-4 ovarian
SK-OV-3 ovarian = test system: SK-OV-3 ovarian
IGROV1 ovarian = test system: IGROV1 ovarian
OVCAR-3 ovarian = test system: OVCAR-3 ovarian
HS 578T breast = test system: HS 578T breast
NCI/ADR-RES ovarian = test system: NCI/ADR-RES ovarian

Measured: growth

O=C(/C=C/c1ccc(C(F)(F)F)cc1)Nc1ccc(C=C2c3ccccc3C(=O)c3ccccc32)cc1
inactive: SK-MEL-2 melanoma 25.5% | EKVX NSCLC 53.6% | SN12C renal 89.6% | UO-31 renal 72.6% | TK-10 renal 70.2% | ACHN renal 74.8% | CAKI-1 renal 56.2% | CCRF-CEM leukemia 32.6% | MOLT-4 leukemia 47.5% | SR leukemia 18.6% | RPMI-8226 leukemia 10.4% | OVCAR-8 ovarian 55.7% | OVCAR-5 ovarian 84.2% | OVCAR-4 ovarian 47.5% | SK-OV-3 ovarian 77.9% | IGROV1 ovarian 111% | OVCAR-3 ovarian 44.1% | HS 578T breast 78.5% | NCI/ADR-RES ovarian 60%

C=C1c2nc3ccccc3n2C=C(c2cccc(Cl)c2)N1Cc1ccc(OC)cc1
inactive: SK-MEL-2 melanoma 28.2% | SN12C renal 37% | TK-10 renal 30.8% | ACHN renal 49.2% | CCRF-CEM leukemia 47.2% | OVCAR-4 ovarian 32.4% | HS 578T breast 15.5% | NCI/ADR-RES ovarian 10.2%
active: EKVX NSCLC 8.8% | UO-31 renal 9.79% | CAKI-1 renal 3.02% | MOLT-4 leukemia 8.13% | SR leukemia -17.4% | RPMI-8226 leukemia -15.6% | OVCAR-8 ovarian 9.77% | SK-OV-3 ovarian 5.13% | OVCAR-3 ovarian -28.1%

CC(=O)O[C@H]1CC[C@]2(C)[C@H]3CC=C4[C@@H]5CC(C)(C)CC[C@]5(C(=O)NCCNCCN)CC[C@@]4(C)[C@]3(C)CC[C@H]2C1(C)C
active: SN12C renal -89.9% | UO-31 renal -91.6% | TK-10 renal -79% | ACHN renal -100% | CAKI-1 renal -68.7% | CCRF-CEM leukemia -40.1% | MOLT-4 leukemia -39.9% | RPMI-8226 leukemia -44.4% | OVCAR-8 ovarian -85.3% | OVCAR-5 ovarian -87.7% | OVCAR-4 ovarian -25% | IGROV1 ovarian -63.9% | OVCAR-3 ovarian -91.4% | NCI/ADR-RES ovarian -86%
inactive: SK-MEL-2 melanoma 82.5% | EKVX NSCLC 28.8% | SK-OV-3 ovarian 95.8% | HS 578T breast 80.6%

COc1ccc(/C=C2\Oc3cc(OCCCCN4CCCC4)ccc3C2=O)cc1
inactive: SK-MEL-2 melanoma 98.9% | EKVX NSCLC 91.5% | SN12C renal 90.3% | UO-31 renal 68% | TK-10 renal 98.1% | ACHN renal 95.5% | CAKI-1 renal 95% | CCRF-CEM leukemia 13.8% | MOLT-4 leukemia 42.7% | RPMI-8226 leukemia 80.7% | OVCAR-8 ovarian 91.1% | OVCAR-5 ovarian 93.4% | OVCAR-4 ovarian 92.3% | SK-OV-3 ovarian 113% | IGROV1 ovarian 81.2% | OVCAR-3 ovarian 94.3% | HS 578T breast 90.9% | NCI/ADR-RES ovarian 95.1%
active: SR leukemia -25.3%

COc1ccc(-c2n[nH]nc2-c2csc3ccccc23)cc1OC
active: HS 578T breast 6.17%
inactive: SK-MEL-2 melanoma 15% | EKVX NSCLC 45.8% | SN12C renal 34% | UO-31 renal 35.1% | TK-10 renal 53.2% | ACHN renal 37.7% | CAKI-1 renal 23.2% | CCRF-CEM leukemia 22.8% | MOLT-4 leukemia 11% | SR leukemia 21.3% | RPMI-8226 leukemia 34.8% | OVCAR-8 ovarian 36.9% | OVCAR-5 ovarian 66.2% | OVCAR-4 ovarian 49% | SK-OV-3 ovarian 14.2% | IGROV1 ovarian 48.8% | OVCAR-3 ovarian 11.9% | NCI/ADR-RES ovarian 13.5%

CSc1nc(-c2cccc(NC(=O)CCl)c2)c(C#N)c(=O)n1C
inactive: SK-MEL-2 melanoma 70.9% | EKVX NSCLC 70.8% | SN12C renal 81% | TK-10 renal 117% | ACHN renal 73.9% | CAKI-1 renal 83.7% | MOLT-4 leukemia 14% | OVCAR-8 ovarian 72.6% | OVCAR-5 ovarian 26.7% | OVCAR-4 ovarian 12.5% | SK-OV-3 ovarian 109% | HS 578T breast 88.1% | NCI/ADR-RES ovarian 75.8%
active: UO-31 renal -53.2% | CCRF-CEM leukemia -16.5% | RPMI-8226 leukemia -18.3% | IGROV1 ovarian -64.5% | OVCAR-3 ovarian 8.91%

CN1CCN(Cc2ccc(NC(=O)c3cncc(C#Cc4cncn5ccnc45)c3)cc2C(F)(F)F)CC1
inactive: SK-MEL-2 melanoma 24.2% | EKVX NSCLC 86.6% | SN12C renal 31.3% | UO-31 renal 44% | TK-10 renal 94.2% | ACHN renal 37.8% | CAKI-1 renal 89.2% | CCRF-CEM leukemia 36% | MOLT-4 leukemia 82.9% | SR leukemia 40.8% | RPMI-8226 leukemia 54.9% | OVCAR-8 ovarian 68.8% | OVCAR-5 ovarian 48.4% | OVCAR-4 ovarian 48.5% | SK-OV-3 ovarian 88.9% | IGROV1 ovarian 20.4% | OVCAR-3 ovarian 83.8% | NCI/ADR-RES ovarian 93.6%

COc1cccc(/C=C2\Oc3cc(OCCN4CCCC4)ccc3C2=O)c1
inactive: SK-MEL-2 melanoma 102% | EKVX NSCLC 89.3% | SN12C renal 97.3% | UO-31 renal 80.8% | TK-10 renal 89.3% | ACHN renal 104% | CAKI-1 renal 98.5% | CCRF-CEM leukemia 71.6% | MOLT-4 leukemia 88.9% | SR leukemia 22.2% | RPMI-8226 leukemia 91.7% | OVCAR-8 ovarian 98.4% | OVCAR-5 ovarian 100% | OVCAR-4 ovarian 111% | SK-OV-3 ovarian 108% | IGROV1 ovarian 98.6% | OVCAR-3 ovarian 97% | HS 578T breast 91.8% | NCI/ADR-RES ovarian 93.8%
